# Data: PubChem BioAssay (NCI)
# “And” between values parts separate entries of the source, which are not always exact repeats. Equal entries are not always repeated. About 83,000 compounds went through this panel and 20% of them were active in at least one assay; those are over-represented in the sample as a whole.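 For each line, cells grew in 96-well plates with the test compound present at a single concentration for 48 hours.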 Some structures have more than one record in an assay (separate samples or runs), and their calls can disagree. The source made the active and inactive calls. Rule for the calls: active = growth percent below 10; inactive = the rest.
# Tested on: MDA-MB-468 breast
# Experiment: NCI-60 one-dose screen, 48 h (100 = growth as untreated, 0 = no growth, -100 = all killed)
# Details: 10 µM unless noted
row,SMILES,growth
1,CCN(CC)CCCC(C)NCC(=O)NC(c1ccc2c(c1)OCO2)c1cc(Cl)c2cccnc2c1O (stereo not given),16.6% (inactive)
2,O=C(CCc1nnc2sc(Cc3ccccc3Cl)nn12)c1nc2ccccc2[nH]1,84.5% (inactive)
3,CC/C=C\C[C@H](O)C/C=C1/C(=O)C=C[C@@H]1C/C=C\CCCC(=O)N(C)C,-67.8% (active)
4,CSc1nsc(N)n1,103% (inactive)
5,O=C(CCN1C(=O)c2ccccc2C1=O)Nc1ccc(Cl)cc1,116% (inactive)
6,COC(=O)CCCNCCCn1ccc2cc(NCc3cccc(-c4ccccc4)c3C)ccc21,53.4% (inactive)
7,COc1ccccc1CNCCCN1C(=O)c2ccc3c4c(ccc(c24)C1=O)C(=O)N(CCCNCc1ccccc1OC)C3=O,-96.6% (active)
8,Nc1ncnc2c1C(c1ccc([N+](=O)[O-])cc1)c1sc3c(F)cccc3c1O2 (stereo not given),-15% (active)
9,C#CCOc1cccc(Nc2ncnc3c2ncn3C2CCN(C(=O)CCl)C2)c1 (stereo not given),-65.7% (active)
10,CCC(=O)Sc1ccccc1C(=O)Nc1ccc(Cl)cc1,27% (inactive)
11,COc1ccc2nc(-n3nc(C)cc3C)c(-n3nc(C)cc3C)nc2c1,103% (inactive)
12,Cc1nc2ccc(Nc3nc(NCCN4CCOCC4)nc(Nc4ccc(F)cc4)n3)cc2n1Cc1ccccc1,14% (inactive)
13,COc1ccc(/C=C2\CCCC3=C2N=C2SC(C)=CN2C3c2ccc(OC)cc2)cc1 (stereo not given),85.1% (inactive)
14,COc1cc(NC(=O)Nc2cnc(Nc3ccc(N4CCOCC4)cc3)nc2Oc2ccc(C(F)(F)F)cc2)cc(OC)c1,110% (inactive)
15,CC1=C(/C=C/C(C)=C/C=C/C(C)=C/C=N/NC(=S)NC(=S)N/N=C/C=C(C)/C=C/C=C(C)/C=C/C2=C(C)CCCC2(C)C)C(C)(C)CCC1,10.1% (inactive) and -26.7% (active)
16,COc1cc2nc(SCc3cc(OC)c(OC)c(OC)c3)n(-c3ccccc3OC)c(=O)c2cc1OC,97.9% (inactive)
17,CCN(CC)CCCC(C)Nc1c2ccc(Cl)cc2nc2ccc(OC)cc12 (stereo not given),-63.3% (active)
18,COCc1cnccc1NC1CCCCCC1,102% (inactive)
19,Cc1nc2c3c(-c4ccccc4)c(-c4ccccc4)oc3ncn2n1,93.9% (inactive)
20,CN1CCN(c2ccc(-c3ccc4ncc(C#N)c(Nc5ccc(F)c(Cl)c5)c4c3)cn2)CC1,10.6% (inactive)

row,SMILES,growth
1,O=C1C(N2CCN(c3ccccc3)CC2)=C(Cl)C(=O)c2ncccc21,-62.8% (active)
2,CSC(=S)N/N=C(\C)c1ccccn1,-19.5% (active)
3,COc1ccc(/C(C#N)=C/c2cc(OC)c(OC)c(OC)c2)cc1,27.6% (inactive)
4,COc1ccc(-c2cc(-c3cc(OC)ccc3OC)[nH]c(=O)c2C#N)cc1,37.9% (inactive)
5,O=C(/C=C/c1ccc(Cl)cc1)c1ccccc1,89.7% (inactive)
6,Cc1cc(C)c2c(c1)N1OC(C2)C[C@H]1/C=C/c1ccccc1 (stereo not given in full),92.4% (inactive)
7,CCN(CCNc1cc(OC)cc2cccnc12)CCc1ccccc1,-25.4% (active)
8,O=C(/C=C/c1cccc(Br)c1)c1cccc(OCCCCOc2cccc(C(=O)/C=C/c3cccc(Br)c3)c2)c1,102% (inactive)
9,O=C1NC(=O)C(Cn2cnc3ccccc32)N1 (stereo not given),99% (inactive)
10,Cc1nc2ncc(-c3ccc4ncnc(NCc5ccccc5)c4c3)cc2[nH]1,11.1% (inactive)
11,COc1cc(-c2cc(-c3nc4ccccc4[nH]3)[nH]n2)cc(OC)c1OC,14.7% (inactive)
12,COc1ccc2oc3c4[nH]c5ccccc5c4c4c(c3c2c1)C(=O)N(O)C4=O,104% (inactive)
13,O=C1CC2c3cc(-c4cc5ccccc5o4)ccc3CCN2C(=O)N1c1ccccc1 (stereo not given),88.4% (inactive)
14,O=C(CN1CCCCC1)Sc1nnc2sc3ccccc3n12,97.1% (inactive)
15,Cc1cc(Cl)ccc1Nc1nc(C(F)(F)F)ccc1C(=O)NCC(=O)N/N=C/c1c(Cl)cccc1Cl,105% (inactive)
16,CS(=O)(=O)c1ccc(-n2cc(/C=N/O)c(-c3ccccc3)n2)cc1,35% (inactive)
17,CC(C)(C)[Si](C)(C)OC1[C@@H](O[Si](C)(C)C(C)(C)C)[C@@H](CNC(=O)NC(=O)C(F)(F)F)O[C@H]1n1cnc2c(NC(=O)Nc3ccccc3)ncnc21 (stereo not given in full),102% (inactive)
18,Cc1cccc(-c2nnc(SCC(=O)Nc3ncc(Cc4ccccc4)s3)n2N2C(=O)CSC2=S)c1,62.1% (inactive)
19,CN(C)c1ccc(C(C#N)(c2ccccc2)c2ccc(N(C)C)cc2)cc1,82.8% (inactive)
20,O=C(/C=C/C12c3ccccc3C(c3ccccc31)C1C(=O)NC(=O)C12)c1ccncc1 (stereo not given),6.35% (active)
